hgDAF-12 ag: agonists of H. glycines DAF-12 nuclear receptor. HEK293 GAL4-hgDAF12 UAS-luciferase reporter, agonist luminescence; normalized to butyrate control. activation, % at 6.8 µM. actives 1.8% (n = 370,000). AID 687014;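 active = activation above a cutoff set at the mean of all screened compounds plus 3 SD, cut at about 10% in these data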;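 note: 0% = DMSO wells and 100% = sodium butyrate wells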
DAX1 inh-1: NR0B1 (DAX1) inhibition; P51843; HEK293 Gal4-DAX1 luciferase reporter, luminescence; inhibition, % at 6.75 µM; actives 0.99% (n = 340,000); AID 504766;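 active = inhibition above the mean over all tested compounds plus 3 SD, cut at about 4.2% in these data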;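 note: 0% = DAX1-transfected cells with DMSO and 100% = empty-vector control cells with DMSO; inhibition shows as a rise in luminescence from relieved DAX1 repression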
Target sequence (P51843 207-470 limits assumed): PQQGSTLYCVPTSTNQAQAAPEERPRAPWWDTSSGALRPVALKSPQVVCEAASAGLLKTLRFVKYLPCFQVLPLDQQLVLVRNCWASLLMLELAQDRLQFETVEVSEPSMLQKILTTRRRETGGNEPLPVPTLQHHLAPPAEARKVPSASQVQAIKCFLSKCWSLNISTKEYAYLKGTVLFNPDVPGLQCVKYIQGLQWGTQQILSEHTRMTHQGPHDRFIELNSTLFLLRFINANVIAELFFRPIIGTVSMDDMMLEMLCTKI
ssDAF12 agonist: activators of S. stercoralis DAF-12 nuclear receptor. HEK293 ssDAF-12/GRIP1 lit1-tk-luc reporter, luminescence; % of 3 µM dafachronic acid response. AID 652126. actives 1% (n = 370,000). activation, % at 6.8 µM;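 active = activation above the mean over all tested compounds plus 3 SD, cut at about 0.9% in these data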;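 note: 0% = DMSO-only wells and 100% = 3 µM delta7-dafachronic acid wells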
hcDAF-12 act: activators of H. contortus DAF-12 nuclear receptor | HEK293 hcDAF-12 lit1-tk-luc reporter, luminescence; 0% DMSO, 100% Δ7-dafachronic acid | activation, % at 6.8 µM | actives 1.4% (n = 370,000);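 active = activation above the mean of all tested compounds plus 3 SD, cut at about 5.5% in these data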;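 note: 100% = response to 3 µM Δ7-dafachronic acid high control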
FXN GAA850 act: activators of GAA850 frataxin (FXN) promoter | HEK293 lucGAA850 FXN promoter luciferase reporter, 24 h; percent of 10 µM SAHA response | activation, % at 6 µM | actives 0.56% (n = 360,000) | AID 540364;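 active = activation above the average of all compounds screened plus 3 SD, cutoff fixed separately per campaign, cut at about 7.5% in these data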;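 note: 0% = DMSO wells and 100% = 10 µM SAHA wells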
DAX1 inh-2: DAX1 (NR0B1) inhibition, primary screen; HEK293T StAR-luciferase reporter, SF-1/DAX-1 repression relief; inhibition, % at 6.8 µM; actives 1.1% (n = 370,000); AID 652010;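 active = inhibition above the mean over all tested compounds plus 3 SD, cut at about 3.6% in these data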;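 note: 0% = DAX-1 cells with DMSO and 100% = cells lacking DAX-1 with DMSO; higher inhibition means more luminescence from relief of DAX-1 repression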
hgDAF12 ag: hgDAF-12 agonism, confirmation assay | shares compounds with hgDAF-12 ag | HEK293 GAL4-hgDAF12 luciferase reporter, agonist mode; percent of butyrate response | activation, % at 6.8 µM | actives 80% (n = 3,300) | AID 743050;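 active = mean activation over triplicate wells above the hit cutoff derived from the earlier primary screen, cut at about 11% in these data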;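 note: 0% = DMSO low control and 100% = 2 mM sodium butyrate high control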
LXRb DAF12 ctr: activates human LXR-beta, counter-screen for DAF-12 agonists | activation, % at 6.8 µM | 3,300 tested, under 10 active | shares compounds with hgDAF-12 ag | HEK293 Gal4-LXR luciferase reporter, 24 h;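 active = mean activation of the triplicate above a set limit carried over from the primary screen, none filed active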
Starred values were filed as active, the others as inactive; . = no result shown. In the library only some 4.5% were active in any assay of this set; here they are far more common.

SMILES	hgDAF-12 ag	DAX1 inh-1	ssDAF12 agonist	hcDAF-12 act	FXN GAA850 act	DAX1 inh-2	hgDAF12 ag	LXRb DAF12 ctr
Cc1nc2sc3c(c2c(=O)n1N)CCC3	1	1	-2	-1	2	2	.	.
O=C(Nc1ccccc1C(F)(F)F)O[C@@H]1CC[C@@]23CCCN2C(=O)CCC[C@H]3C1	-2	.	-2	-1	.	.	.	.
CCC1(CC(C)C)SC(N)=NC1=O (configuration not stated)	1	0	0	-1	0	0	.	.
O=C(COC(=O)c1ccccc1SCC(=O)NC1CCS(=O)(=O)C1)NC1CCS(=O)(=O)C1 (configuration not stated)	-1	1	-1	1	2	0	.	.
C[C@H]1[C@@H](OC(=O)Nc2cccc(C(F)(F)F)c2)CC[C@@]23CCCN2C(=O)CCC[C@@H]13	-1	.	-2	-4	.	.	.	.
CCNC(=O)c1sc2cc(C)ccc2c1Cl	15*	1	0	3	5	1	10	0
COc1ccc(C(C(=O)N(C)C2CCCC2)N(Cc2ccc(F)cc2)C(=O)c2cc(C)[nH]n2)cc1OC (configuration not stated)	2	.	-2	-1	.	0	.	.
CCN(CC)c1ccc2cc(-c3nc4ccccc4[nH]3)c(=O)oc2c1	.	-2	.	.	-6	.	.	.
Nc1nc(NCc2ccccc2)nc(NCc2ccccc2)c1[N+](=O)[O-]	1	-2	-1	0	4	-1	.	.
O=C(NCc1ccc(F)cc1)c1cnn2ccccc12	16*	2	-1	1	3	3	13*	1
CC(=O)Oc1ccc(-c2csc(Nc3ccccn3)n2)cc1	16*	2	0	6	2	3.9*	14*	1
COC(=O)C1=C(C)N(Cc2ccccc2C(F)(F)F)C(=NCc2ccc(OC)cc2)NC1c1ccccc1C(F)(F)F (configuration not stated)	0	.	-1	-2	.	-1	.	.
CCN(Cc1ccncc1)C(=S)Nc1ccccc1	-3	-1	-2	-1	1	-1	.	.
CCn1c(Cc2cccs2)nnc1SCC(=O)Nc1ccc2c(c1)OCCO2	-3	.	-1	-2	.	-1	.	.
CC(=O)c1ccc(-c2[nH]c3ccccc3c2CCN2C(=O)c3ccccc3C2=O)cc1	-4	-3	0	0	-3	-1	.	.
CS(=O)(=O)c1ccc2nc(NC(=O)c3ccco3)sc2c1	15*	0	-1	4	1	3	14*	1
O=C(NC(=S)Nc1ccccc1)c1cccs1	15*	4.5*	1	4	3	1	17*	0
NCCN1CCN(S(=O)(=O)c2ccc3c(c2)CCN3C(=O)C2CCC2)CC1	-2	.	-2	-2	.	0	.	.
COc1ccc(S(=O)(=O)CCC(=O)NC2CCCCC2)cc1	-1	0	0	1	1	-1	.	.
Cc1cc(/C=N/NC(=O)c2cccs2)c(C)n1-c1cnccn1	16*	2	0	4	7	3.9*	15*	1
COC(=O)c1cnc(SCC(=O)c2ccccc2)n1C	15*	4	0	6.1*	2	2	14*	1
COc1ccc(-n2c(SCc3ccc([N+](=O)[O-])cc3)nnc2-c2ccco2)cc1	2	.	-2	-3	.	-1	.	.
O=C(NCCc1ccccc1)c1ccc(NC(=O)C2CC2)cc1	14*	1	0	1	2	3	7	0
COc1cc(/C=N/n2cnnc2)ccc1OCc1ccccc1	2	2	-1	0	6	0	.	.
Nc1cc2nc[nH]c2cc1N	15*	0	0	6.1*	3	3	6	0
SMILES	hgDAF-12 ag	DAX1 inh-1	ssDAF12 agonist	hcDAF-12 act	FXN GAA850 act	DAX1 inh-2	hgDAF12 ag	LXRb DAF12 ctr
C=CCN1[C@H](C)COc2cc(N3CCCC3)ccc2S1(=O)=O	-3	.	-2	0	.	-2	.	.
CCCCn1nnnc1C(c1cc2ccccc2o1)N(CCN(C)C)Cc1ccccc1 (configuration not stated)	2	.	0	3	.	0	.	.
COc1ccc(Br)cc1C=NNC(=O)c1ccncc1	-1	.	-2	-1	.	1	.	.
CCOC(=O)c1sc(NC(=O)c2ccccc2)cc1C	17*	1	0	3	4	1	13*	1
N[C@H](C(=O)Nc1ccc(Cl)cc1C(=O)c1ccc[nH]1)c1ccccc1	1	.	-1	0	.	.	.	.
COc1ccc(/C=N/Nc2nccnc2Cl)c(OC)c1	21*	2	0	2	6	3	13*	0
CN(Cc1ccccc1Cl)C(=O)CN1C(=O)C2(OCCCO2)c2ccccc21	-2	.	-1	-3	.	1	.	.
O=C(Nc1nc2ccccc2s1)Nc1ccc(F)cc1F	14*	3	0	6	4	1	15*	1
CCc1ccc(NC(=S)NC(=O)CC(C)C)cc1	15*	3	0	3	4	2	12*	0
Cc1cc(C(=O)CSc2ncccn2)c(C)n1Cc1ccco1	17*	1	0.9*	6	6	4	18*	1
CCOc1ccccc1N(CC(=O)NC(C)(C)C)C(=O)CCC(=O)Nc1nccs1	0	-1	-2	-2	-2	0	.	.
O=C(Nc1ccc(F)cc1)OC1CC2CC1[C@H]1CCCCN1[C@H]2Cc1ccccc1 (some centres not stated)	2	.	0	3	.	0	.	.
CCCC/C=C1/[C@H](c2ccccc2)N(C)C2=N[C@H](c3ccccc3)CC(=O)N21	-1	.	-2	-3	.	.	.	.
COCc1cn(-c2ccc3c(c2)[C@@]2(CC(=O)N(C)C2c2ccccc2)C(=O)N3CC(C)C)nn1 (some centres not stated)	2	.	-1	5	.	1	.	.
Cc1nn(C(=O)c2cccs2)c(N)c1-c1ccccc1	15*	3	-1	5	4	3.7*	17*	0
Cc1ccc(-c2nc3ccccc3s2)cc1NC(=S)NC(=O)c1cccc2ccccc12	17*	4.4*	0	6.0*	5	3	12*	1
O=C(c1cccs1)N1CC[C@H]2[C@H](CCCN2Cc2ccc(F)cc2)C1	0	.	-2	-1	.	0	.	.
COC(=O)C[C@@H]1CC[C@@H]2[C@H](COc3ccc(NC(=O)Nc4c(C)noc4C)cc3C(=O)N2C)O1	1	.	-1	2	.	1	.	.
CCN(/C=N/c1sc2c(c1C#N)CCCCC2)CC	14*	3	-1	6.1*	4	3	13*	1
N#Cc1cccc(NC(=O)CSc2nnc(-c3n[nH]c4ccccc34)o2)c1	15*	1	0	1	3	-1	10	0

Assay outcomes (PubChem)
